Screens as filed in PubChem BioAssay.
An excerpt weighted towards active compounds, which were near 2.3% of everything screened.
ANO1 activ: activates or potentiates the mouse TMEM16A chloride channel; Q8BHY3; HEK293 TMEM16A/YFP-H148Q/I152L, iodide quench fluorescence; stronger effect = lower value; B-score at 10 µM; hit rate 0.3% among 340,000; AID 623877;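 active means fluorescence-ratio B-score plate-corrected deviation score at least 3 library SD below zero, with starting fluorescence score within 5 deviations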;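 further: channel opened by trigger with iodide after compound preincubation; score built on the fluorescence ratio of max minus min over baseline; more negative score means more quench and so TMEM16A activation or potentiation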
CHT PAM: human CHT allosteric activation; Q9GZV3; CHT-expressing cells, membrane potential dye, choline EC20; stronger effect = higher value; LV-AA mutant CHT in HEK293 cells; B-score at 10 µM; hit rate 0.49% among 310,000; AID 488977;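 active means initial fluorescence not abnormally high and integrated response B-score, plate-corrected, over 3 SD above library mean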
CHT block: inhibits the human high affinity choline transporter; AID 488975; hit rate 0.86% among 310,000; Q9GZV3; B-score at 10 µM; CHT-expressing cells, membrane potential dye, choline response; stronger effect = lower value;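 active means B-score over 3 SD under the library average, and starting fluorescence ratio not unusually high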;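 further: choline stimulus applied at its EC90 after an EC20 pre-addition; B-score computed on integrated fluorescence ratio after choline addition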
TMEM16A inh: inhibitors of mouse TMEM16A calcium-activated chloride channel; Q8BHY3; HEK293 TMEM16A/YFP iodide influx fluorescence, ionomycin; normalized B-score (activity score, 25-100; higher = stronger inhibition) at 10 µM; hit rate 1.2% among 310,000; AID 588511;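 active means ratio plate-corrected score three or more library SD toward inhibition, starting fluorescence score within five deviations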;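 further: score derived from kinetic fluorescence span divided by baseline fluorescence per well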
TMEM16A reconf: re-confirmation of mouse TMEM16A chloride channel inhibitors; shares compounds with TMEM16A inh; HEK293 TMEM16A/YFP-H148Q, iodide quench fluorescence; ionomycin added to raise cell calcium; inhibition, % at 10 µM; hit rate 39% among 2,300; AID 652189;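 active means mean duplicate percent inhibition, scaled so buffer wells are 0 and the reference blocker 100, over three buffer SD above buffer mean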
HEK293 Ca mobil: calcium mobilization counter-screen hit for TMEM16A inhibitor series | shares compounds with TMEM16A inh | TMEM16A/YFP HEK293, Fluo4 calcium mobilization | calcium response (% of ionomycin), % at 10 µM | hit rate 2% among 2,300 | AID 652231;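 active means duplicate-averaged calcium signal over 20% of the ionomycin maximum, relative to buffer baseline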;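 further: each well's signal is peak minus trough fluorescence divided by its pre-addition baseline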
YFP-HEK293 quench: acts in parental YFP-HEK293 cells lacking TMEM16A, counter-screen | shares compounds with TMEM16A inh | iodide YFP quench, ionomycin | YFP ratio F(max-min)/F0 at 10 µM | 2,300 tested, under 10 active;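 active means yellow fluorescent protein signal ratio exceeding the buffer control mean by over 5 SD of those controls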;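 further: ratio is mean of duplicate wells from kinetic YFP trace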
ClC-1 inh: rat ClC-1 inhibition, TMEM16A specificity screen | shares compounds with TMEM16A inh | ratio percent, % at 10 µM | AID 652236 | 2,300 tested, under 10 active | CHO ClC-1-YFP, iodide influx fluorescence quench; iodide control reads 0, buffer control 100;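 active means duplicate-mean ratio percent above the mean of iodide-only control wells, which defines zero, plus 5 of their SD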;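 further: higher percent means stronger block of ClC-1 iodide influx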
Target sequence (P35524 whole entry, looked up): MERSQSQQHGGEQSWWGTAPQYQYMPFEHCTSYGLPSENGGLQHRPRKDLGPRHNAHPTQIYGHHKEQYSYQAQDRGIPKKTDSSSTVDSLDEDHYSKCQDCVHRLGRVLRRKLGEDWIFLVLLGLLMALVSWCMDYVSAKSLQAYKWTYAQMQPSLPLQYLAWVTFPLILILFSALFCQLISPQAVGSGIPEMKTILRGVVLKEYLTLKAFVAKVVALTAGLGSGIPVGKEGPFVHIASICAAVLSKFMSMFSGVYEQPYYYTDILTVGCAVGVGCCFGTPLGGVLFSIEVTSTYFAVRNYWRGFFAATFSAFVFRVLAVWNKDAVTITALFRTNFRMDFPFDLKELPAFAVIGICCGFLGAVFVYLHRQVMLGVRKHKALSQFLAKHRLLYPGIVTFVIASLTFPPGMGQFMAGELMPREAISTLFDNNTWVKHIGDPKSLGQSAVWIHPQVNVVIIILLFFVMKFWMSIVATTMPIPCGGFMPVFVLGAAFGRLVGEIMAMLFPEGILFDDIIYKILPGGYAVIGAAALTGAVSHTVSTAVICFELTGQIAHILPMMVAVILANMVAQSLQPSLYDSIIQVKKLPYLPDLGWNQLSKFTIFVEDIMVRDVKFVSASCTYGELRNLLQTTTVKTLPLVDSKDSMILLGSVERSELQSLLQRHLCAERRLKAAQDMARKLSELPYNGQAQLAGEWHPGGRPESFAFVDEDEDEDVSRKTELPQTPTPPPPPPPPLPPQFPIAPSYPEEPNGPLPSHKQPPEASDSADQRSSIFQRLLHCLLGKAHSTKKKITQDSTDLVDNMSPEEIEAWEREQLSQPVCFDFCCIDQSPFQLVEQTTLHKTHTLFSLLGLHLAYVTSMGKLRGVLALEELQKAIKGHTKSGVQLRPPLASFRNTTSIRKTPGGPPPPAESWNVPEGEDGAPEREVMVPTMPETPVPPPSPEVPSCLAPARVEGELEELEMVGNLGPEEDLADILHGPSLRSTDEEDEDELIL
Large screens that a line does not name were inactive (follow-up assays come after a bar, where shown).

O=C(Nc1ccc(Oc2cccnc2)nc1)c1ccc(C(F)(F)F)cc1	TMEM16A inh 25 | TMEM16A reconf inactive | HEK293 Ca mobil inactive | YFP-HEK293 quench inactive | ClC-1 inh inactive
Cc1ccc(Nc2nc(COC(=O)C3CC3)cs2)cc1	TMEM16A inh 100 | TMEM16A reconf 21% | HEK293 Ca mobil inactive | YFP-HEK293 quench inactive | ClC-1 inh inactive
Cc1ccc(S(=O)(=O)Cc2ccc(C(=O)OCc3ccccc3)cc2)cc1	TMEM16A inh 25 | TMEM16A reconf 44% | HEK293 Ca mobil inactive | YFP-HEK293 quench inactive | ClC-1 inh inactive
CC(=O)Nc1ccc(C(=O)Nc2ccc(S(=O)(=O)NCC3CCCO3)cc2)cc1 (stereo unspecified)	none
C/C(O)=c1/ccc2cccc3nc(C)nc1c23	none | TMEM16A reconf inactive | HEK293 Ca mobil 102% | YFP-HEK293 quench inactive | ClC-1 inh inactive
O=[N+]([O-])c1ccc2c(c1)C(N1CCOCC1)/C(=C/COc1ccc3ccccc3c1Br)O2 (stereo unspecified)	none
O=C(Nc1nnc(CSCc2ccc(Cl)cc2)s1)c1cccc([N+](=O)[O-])c1	TMEM16A inh 25 | TMEM16A reconf inactive | HEK293 Ca mobil inactive | YFP-HEK293 quench inactive | ClC-1 inh inactive
CCOCC(=O)Nc1cc(C(F)(F)F)ccc1Oc1cccc(Br)c1	TMEM16A inh 25 | TMEM16A reconf 18% | HEK293 Ca mobil inactive | YFP-HEK293 quench inactive | ClC-1 inh inactive
CCN(CC)C(=O)CSc1nnc(COc2ccccc2)n1CC	TMEM16A inh 25 | TMEM16A reconf inactive | HEK293 Ca mobil inactive | YFP-HEK293 quench inactive | ClC-1 inh inactive
CC(NC(=O)CNC(=O)c1cccs1)c1cccc(C(F)(F)F)c1 (stereo unspecified)	none (no result: CHT PAM, CHT block, TMEM16A inh)
CC1(C)CC(=O)C(CC(=O)NC(=O)NCc2ccccc2)=C(O)C1	TMEM16A inh 100 | TMEM16A reconf inactive | HEK293 Ca mobil inactive | YFP-HEK293 quench inactive | ClC-1 inh inactive
COc1ccccc1C(CNC(=O)CNC(=O)c1ccc(C)c(C)c1)N1CCCC1 (stereo unspecified)	none (no result: CHT PAM, CHT block, TMEM16A inh)
Fc1ccccc1N1CCN(c2nc3ccccc3n3nnnc23)CC1	none | TMEM16A reconf inactive | HEK293 Ca mobil inactive | YFP-HEK293 quench inactive | ClC-1 inh inactive
Cc1nn(-c2ccccc2)nc1CNC(=O)CC(C)(C)C	none
CCc1ccc(C(C)NC(=O)Cn2cnc3c(=O)n(C)c(=O)n(C)c32)cc1 (stereo unspecified)	TMEM16A inh 25 | TMEM16A reconf inactive | HEK293 Ca mobil inactive | YFP-HEK293 quench inactive | ClC-1 inh inactive
O=C(N/N=C/c1cccnc1)c1sc2ccccc2c1Cl	none
Clc1ccc(CSc2nccn2Cc2ccccc2)cc1	TMEM16A inh 100 | TMEM16A reconf 44% | HEK293 Ca mobil inactive | YFP-HEK293 quench inactive | ClC-1 inh inactive
CCOc1cc(C)cc2oc(=O)cc(-c3ccccc3)c12	TMEM16A inh 25 | TMEM16A reconf inactive | HEK293 Ca mobil inactive | YFP-HEK293 quench inactive | ClC-1 inh inactive
CC1CCN(C(=O)C(NS(=O)(=O)c2cccc3nsnc23)c2ccccc2)CC1 (stereo unspecified)	none | TMEM16A reconf inactive | HEK293 Ca mobil inactive | YFP-HEK293 quench inactive | ClC-1 inh inactive
O=C(Nc1cccc(S(=O)(=O)N2CCCCC2)c1)c1ccccc1NS(=O)(=O)c1ccc(F)cc1	TMEM16A inh 100 | TMEM16A reconf 40% | HEK293 Ca mobil inactive | YFP-HEK293 quench inactive | ClC-1 inh inactive
CCN(CC)c1ccc(NC(=O)CCCCCN2C(=O)c3ccccc3C2=O)cc1	TMEM16A inh 25 | TMEM16A reconf inactive | HEK293 Ca mobil inactive | YFP-HEK293 quench inactive | ClC-1 inh inactive
COC(=O)c1cccc(Nc2ncnc3sccc23)c1	TMEM16A inh 100 | TMEM16A reconf 26% | HEK293 Ca mobil inactive | YFP-HEK293 quench inactive | ClC-1 inh inactive
Cc1cc(C)n2nc(-c3ccsc3-n3c(C)ccc3C)cc2n1	none
Cc1oc(-c2cc(F)ccc2F)nc1CN1CCN(c2ncnc3ccccc23)CC1	TMEM16A inh 100 | TMEM16A reconf 20% | HEK293 Ca mobil inactive | YFP-HEK293 quench inactive | ClC-1 inh inactive
O=C(OCC(=O)N1CCc2ccccc21)c1c2c(nc3ccccc13)CCCCC2	TMEM16A inh 100 | TMEM16A reconf inactive | HEK293 Ca mobil inactive | YFP-HEK293 quench inactive | ClC-1 inh inactive
CCS(=O)(=O)c1nc(S(=O)(=O)c2ccc(Cl)cc2)c(N2CCC(O)CC2)s1	none
Cn1nccc1C(=O)NC1CCCc2c1cnn2-c1ccc(C(C)(C)C)cc1 (stereo unspecified)	TMEM16A inh 25 | TMEM16A reconf 28% | HEK293 Ca mobil inactive | YFP-HEK293 quench inactive | ClC-1 inh inactive
CCc1nnc(NC(=O)CN2C(=O)N(C)C3(CCCCC3)C2=O)s1	none (no result: CHT PAM, CHT block, TMEM16A inh)
CCOC(=O)C1=C(CSc2nc(-c3ccccc3)ccc2C#N)OC(N)=C(C#N)C1c1ccccc1 (stereo unspecified)	none | TMEM16A reconf inactive | HEK293 Ca mobil inactive | YFP-HEK293 quench inactive | ClC-1 inh inactive
CCC(C)Nc1nc(-c2cccc(OC)c2O)nc2ccccc12 (stereo unspecified)	TMEM16A inh 100 | TMEM16A reconf 28% | HEK293 Ca mobil inactive | YFP-HEK293 quench inactive | ClC-1 inh inactive
O=C(Nc1ccc(Nc2ccncc2)cc1)c1ccc(Nc2ccnc3ccc([N+](=O)[O-])cc23)cc1[N+](=O)[O-]	TMEM16A inh 25 | TMEM16A reconf inactive | HEK293 Ca mobil inactive | YFP-HEK293 quench inactive | ClC-1 inh inactive
CCOc1cc(/C=N\NC(=O)c2ccc(C)nc2)ccc1OC(=O)c1ccc(F)cc1	none
COc1ccccc1N(CC(=O)Nc1ccccc1C(=O)N1CCOCC1)S(C)(=O)=O	none
Cc1cc(C)n(C(=O)c2ccc(S(=O)(=O)NCC3CCCO3)cc2)n1 (stereo unspecified)	none | TMEM16A reconf inactive | HEK293 Ca mobil inactive | YFP-HEK293 quench inactive | ClC-1 inh inactive
Cc1sc2ncnc(N3CCN(S(=O)(=O)c4ccc(F)cc4)CC3)c2c1C	TMEM16A inh 100 | TMEM16A reconf inactive | HEK293 Ca mobil inactive | YFP-HEK293 quench inactive | ClC-1 inh inactive
O=C(CN(C(=O)CCC(=O)Nc1nccs1)c1ccccc1F)NCc1ccc(F)cc1	none
COc1ccc2nc(C)cc(NCCN3CCOCC3)c2c1	none
COC(=O)C1CCN(S(=O)(=O)c2ccc(OC)cc2)CC1	TMEM16A inh 100 | TMEM16A reconf inactive | HEK293 Ca mobil inactive | YFP-HEK293 quench inactive | ClC-1 inh inactive
Cc1ccc(C)n1-c1ccc(N2CCOCC2)c(Br)c1	none
CC(C)c1ccc(/C=C/C(=O)Nc2ccc(CN3CCOCC3)cc2)cc1	TMEM16A inh 100 | TMEM16A reconf 26% | HEK293 Ca mobil inactive | YFP-HEK293 quench inactive | ClC-1 inh inactive
